Source: PubChem (The Scripps Research Institute Molecular Screening Center)
SRC3 TRFRET art: counter-screen for PPARgamma SRC-3 recruitment agonists: TR-FRET artefact. 0.39% of 99,000 active. PPARgamma/SRC-3 format; hits give high values. TR-FRET ratio at 8 µM. AID 1048
SRC1 TRFRET art: TR-FRET artefact, counter-screen to PPARgamma/SRC-1 agonist assay. TR-FRET detection artefact counter-screen, emission ratio; hits give high values. AID 1051. 0.34% of 99,000 active. TR-FRET ratio at 8 µM; in the data active = TR-FRET ratio above about 2300
TR-FRET SRC-2 ct: counter-screen for PPARgamma SRC-2 recruitment agonists: TR-FRET artefact; AID 1049; 0.4% of 200,000 active; TR-FRET ratio at 8 µM; hits give high values
PPARg SRC3 recr: agonists of human PPARgamma SRC-3 coactivator recruitment; biochemical PPARgamma/SRC-3 coactivator recruitment assay; activation, % at 8 µM; 0.26% of 200,000 active; AID 731; in the data active = activation above about 23%;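 note: 0% = DMSO and 100% = reference agonist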
Target sequence (P37231 whole entry, looked up): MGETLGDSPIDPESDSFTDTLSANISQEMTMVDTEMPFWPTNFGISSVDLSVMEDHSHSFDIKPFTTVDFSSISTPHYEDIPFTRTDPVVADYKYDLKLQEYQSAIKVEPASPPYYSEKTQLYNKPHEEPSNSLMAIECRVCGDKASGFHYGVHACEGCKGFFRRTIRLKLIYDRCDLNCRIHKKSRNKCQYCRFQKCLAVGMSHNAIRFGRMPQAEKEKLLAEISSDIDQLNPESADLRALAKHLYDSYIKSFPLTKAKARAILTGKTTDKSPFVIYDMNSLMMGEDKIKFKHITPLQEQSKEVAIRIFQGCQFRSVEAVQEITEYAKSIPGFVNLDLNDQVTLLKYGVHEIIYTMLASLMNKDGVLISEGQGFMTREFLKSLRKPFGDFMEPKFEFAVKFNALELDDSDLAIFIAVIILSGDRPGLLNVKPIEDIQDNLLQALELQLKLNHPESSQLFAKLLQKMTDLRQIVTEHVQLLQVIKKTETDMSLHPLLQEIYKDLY
PPARg SRC-2 ag: promotes SRC-2 coactivator recruitment by human PPARgamma; PPARgamma LBD-SRC-2 recruitment, biochemical; activation, % at 8 µM; 0.34% of 200,000 active; AID 1032; in the data active = activation above about 22%;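 note: 0% = vehicle and 100% = reference agonist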
PPARg SRC1 recr: agonists of human PPARgamma SRC-1 coactivator recruitment; PPARgamma-SRC-1 coactivator recruitment biochemical assay; AID 631; 0.41% of 200,000 active; activation, % at 8 µM; in the data active = activation above about 19%;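 note: 0% = DMSO and 100% = reference agonist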
* = called active by the depositor; / = not tested or not shown. Hits are enriched below; roughly 0.9% of the tested compounds scored in any of these assays. Cut-off read from the data, not from the text of the source, unless noted: active = TR-FRET ratio above about 2000; inactive = the rest.

SMILES	SRC3 TRFRET art	SRC1 TRFRET art	TR-FRET SRC-2 ct	PPARg SRC3 recr	PPARg SRC-2 ag	PPARg SRC1 recr
COc1cc(-c2nc3ccccn3c2/N=C/c2cc(OC)c(OC)c(OC)c2)ccc1O	/	/	1665	19	26*	23*
O=C(O)CCSc1nnc(SCC(=O)NCC(F)(F)F)s1	1350	1781	1465	-1	1	-5
O=S(=O)(Nc1cccc(C(F)(F)F)c1)c1cnc[nH]1	1615	1838	1811	1	35*	5
Cc1cc(OCC(=O)Nc2cc(-c3nn4c(C)nnc4s3)ccc2C)ccc1Cl	/	/	1568	0	-5	89*
CCOC(=O)/C(C#N)=C\N(C)C	/	/	1498	7	8	-4
CC(C)CNC(=O)c1cccc(NC(=O)Cc2ccc(Cl)cc2)c1	1598	1591	1577	-1	-6	1
O=C(/C(C=Nc1cc2c(oc1=O)CCCC2=O)=C(\O)c1ccccc1)c1ccccc1	1637	1631	1684	-1	-2	-5
CCOc1ccc(NC(=S)NC(C)C(c2ccccc2)N2CCN(C)CC2)cc1 (stereo not drawn)	1519	1662	1416	2	3	8
CC(C)c1nnc(SCC(=O)N2CCN(C(=O)c3ccco3)CC2)n1N	1443	1975	1655	1	2	-4
Cc1ccccc1C(=O)NC(=S)Nc1ccc2[nH]c(=O)[nH]c2c1	1663	1912	1606	6	2	5
Cc1cc(C)c(C#N)c(SCc2ccc(F)cc2)n1	1600	1966	1549	3	6	5
COC(=O)Cc1c(C)c2ccc(OC(=O)c3ccccc3)cc2oc1=O	/	/	1583	1	10	4
CN(C)S(=O)(=O)c1ccc(NC(=O)c2cc(-c3cccs3)nc3ccccc23)cc1	3343*	3250*	2669*	15	2	4
COC(=O)Cn1c(=NC(=O)c2nc3ccccc3s2)sc2cc(S(C)(=O)=O)ccc21	1429	1549	1354	-2	-1	-9
Cc1ccc2oc(=O)cc(CN3CCC(C)CC3)c2c1	/	/	1609	13	23*	-3
CON(C)S(=O)(=O)c1ccc2c(c1)N(Cc1ccc(C)cc1)C(=O)C1CCCN21 (stereo not drawn)	2052*	2187	1753	6	5	1
COc1cccc(C2C(C(=O)c3ccco3)=C(O)C(=O)N2CCN(C)C)c1OC (stereo not drawn)	1530	1861	1493	0	2	-5
CCc1nc2ccc(C(=O)Nc3cccc(C(C)=O)c3)cc2nc1CC	1517	1697	1617	-4	-7	-2
CCC1(CC)N=C(c2ccccc2)C(=S)N1	1319	1793	1562	5	3	8
COC(=O)c1ccccc1NC(=S)N(Cc1ccc2c(c1)OCO2)Cc1cc2ccc(OC)cc2[nH]c1=O	2123*	1854	1721	-1	13	-5
Cc1cc(N/N=C/c2ccc([N+](=O)[O-])o2)nc2ccccc12	2083*	1831	1789	9	10	11
Cn1c(SCC(=O)c2ccc3c(c2)Cc2ccccc2-3)nnc1-c1cccc(N)c1	1597	1664	1592	4	-7	-1
CCC1CCCCN1C(=O)CSc1nnc(-c2ccc(OC)cc2)o1 (stereo not drawn)	/	/	1364	15	5	-2
O=C1Nc2ccc(Cl)cc2C12Nc1ccccc1-c1nnc(SCc3ccccc3F)nc1O2 (stereo not drawn)	1748	2406*	1786	11	18	14
O=c1c2cnn(-c3ccccc3)c2nc(-c2cccs2)n1-c1ccc(Cl)cc1	/	/	1373	-10	-6	5
SMILES	SRC3 TRFRET art	SRC1 TRFRET art	TR-FRET SRC-2 ct	PPARg SRC3 recr	PPARg SRC-2 ag	PPARg SRC1 recr
CN1c2ccsc2/C(=N/Nc2ccccc2)CS1(=O)=O	1742	2232	2054*	7	13	0
Cn1c(C(=O)NCCCN2CCOCC2)cc2c(=O)n(C)c3ccccc3c21	/	/	1527	-9	8	-1
Cc1ccccc1OCC(=O)NC(=S)Nc1ccc2c3c(cccc13)CC2	/	/	1639	14	11	8
Cn1cnnc1SCc1ccc(C(=O)N=Nc2c(O)n(C)c3ccccc23)cc1	1751	1595	1643	3	23*	8
CCCC1CCC(C(=O)Nn2c(C)nc3ccccc3c2=O)CC1 (stereo not drawn)	/	/	1484	3	-3	5
Cc1cc(C)n2nc(SC(C)C(=O)Nc3ccc(Cl)cn3)nc2n1 (stereo not drawn)	1706	1531	1798	7	3	2
O=C(CSc1nnc(C2CC2)n1-c1ccccc1)NCCc1ccc(F)cc1	/	/	2046*	12	23*	0
c1ccc2c(c1)CC/C2=N/Nc1nc2ccccc2[nH]1	1717	1819	1668	8	5	22*
O=C(Oc1cccc(NC2=NS(=O)(=O)c3ccccc32)c1)c1cccnc1	1561	1865	1576	-3	6	-2
CCOC(=O)c1sc(=NC(=O)c2cc(OC)c(OC)c(OC)c2)n(C)c1C	/	/	1659	338*	-3	-1
COc1ccc2c(C)cc(SCC(=O)c3ccc4c(c3)OCO4)nc2c1	/	/	3035*	15	-3	13
CCN1/C(=C/c2ccc3cc(C)ccc3[n+]2CC)Sc2cc(C)ccc21	2049	1885	1571	2	11	17
Cc1oc(-c2cccc(Cl)c2)nc1CN1CCC(C(=O)N2CCN(c3ccccc3F)CC2)CC1	1480	2346*	1765	6	1	12
CCO[C@@H]1OC(C(=O)NCc2ccccc2)=C[C@H](c2ccc(C(F)(F)F)cc2)[C@H]1CCCO	1583	1543	1354	0	-5	2
Cc1ccc(-n2c(SCC(=O)N(C)C3CCS(=O)(=O)C3)nc3ccccc3c2=O)cc1 (stereo not drawn)	1748	1877	1774	-3	8	5
COc1cccc2sc(N3CCN(c4nc5ccccc5s4)CC3)nc12	/	/	1528	31*	3	12
O=C(N/N=C/C(Br)=C/c1ccccc1)NC1CCCCC1	1424	1911	1543	8	2	3
C=CCN1C=CC(=C/C=C(/C#N)C(=O)OCC)C=C1	/	/	1483	2	3	26*
CCCCNc1nc(=S)n(-c2ccccc2)c(C)c1C(C)=O	1488	1786	1741	2	4	4
Nc1nccc(-c2cccs2)n1	1787	2012	2014*	4	5	-2
CC(=O)c1c(N2CCN(c3ccc(F)cc3)CC2)nc(=S)n(Cc2ccccc2)c1C	2117*	1739	1479	4	2	6
CCCCc1ccc(C2C(C#N)=C(N)SC(N)=C2C#N)s1	/	/	1742	8	4	21*
CSc1cccc(NC(=O)CN2C(=O)c3ccccc3S2(=O)=O)c1	/	/	1521	21	22*	0
Cc1cccc(Nc2ccc(C(=O)N3CCOCC3)cn2)c1	1601	2076	1985*	3	7	9
CC(C)CCN(CCC(C)C)C(CO)(CO)CO	1386	1835	1532	-1	5	1
COc1ccc(C(=O)COC(=O)c2cc(S(=O)(=O)NCc3ccccc3)ccc2O)cc1	1557	2055	1670	0	3	-4
